# From PubChem BioAssay AID743145 (Broad Institute, 2013)
# Potency and affinity values are given separately. Calls of active or inactive are those of the source. No rule for the calls is given here.
# Assay: COV434 cell viability loss – plate reader, dry powder, SA7, cytotoxicity control for PAX8 inhibitor project, dose response (AID 743145)
# Details: series mostly up to 35 µM; activity change, negative = cytotoxicity: at the top concentration
row,Compound,"activity change, negative = cytotoxicity"
1,N#C[C@@H]1[C@@H](c2ccc(-c3ccccc3F)cc2)[C@@H](CO)N1C(=O)C1CCC1,-6.05% (inactive)
2,O=C(CN1C(=O)c2ccccc2S1(=O)=O)c1ccccc1Cl,-6.49% [at 50 µM] (inactive)
3,COc1ccc(S(=O)(=O)N2CCCCN3[C@H](CO)[C@H](c4ccc(C#CC(C)C)cc4)[C@H]3C2)cc1,17.6% (inactive)
4,COc1cccc(-c2ccc([C@H]3[C@@H](CO)N(C(=O)Cc4ccccc4)[C@H]3C#N)cc2)c1,-16.2% (inactive)
5,COc1ccc(S(=O)(=O)Nc2ccc3c(c2)CC(=O)N([C@@H](C)CO)C[C@H](C)[C@@H](CN(C)Cc2ccc(C(F)(F)F)cc2)O3)cc1,-2.58% (inactive)
6,O=C(NCCc1ccccc1)c1ccc2c(c1)OCCCO2,-23.6% [at 50 µM] (inactive)
7,C[C@H]1CN([C@@H](C)CO)C(=O)Cc2cc(NC(=O)NC3CCCCC3)ccc2O[C@@H]1CN(C)Cc1ccc(-c2ccccc2)cc1,22.3% (inactive)
8,COc1cccc(C#Cc2ccc([C@@H]3[C@@H](C#N)N(C(=O)C4CCCCC4)[C@H]3CO)cc2)c1,-26.6% (inactive)
9,COC(=O)[C@@]1(CCS(=O)(=O)c2ccccc2)N=C(c2ccc(OCCCO)cc2)O[C@H]1c1ccccc1,-28.9% [at 50 µM] (inactive)
10,C[C@H](CO)N1C[C@H](C)[C@@H](CN(C)Cc2ccc(-c3ccccc3)cc2)Oc2ccc(NC(=O)C3CC3)cc2CC1=O,23.2% (inactive)
11,O=C1/C(=C/c2ccccc2)SC(=S)N1CC(=O)N1CCCCC1c1cccnc1 (configuration not stated),-3.46% [at 50 µM] (inactive)
12,COc1ccc(S(=O)(=O)Nc2ccc3c(c2)CC(=O)N([C@@H](C)CO)C[C@@H](C)[C@@H](CN(C)Cc2ccc(-c4ccccc4)cc2)O3)cc1,-5.13% (inactive)
